Source: the supplement of paper PMC3334620
Whole data set: some 33,000 sequences, median “E-score (-0.5 to 0.5)” near -0.041, cut for the highest 2% near 0.37. The full list was thinned out, with the highest values kept by preference.

The sequences below were run against T1, Ecm22 (UniProt Q05958) (assay: PBM E-score (8-mer binding enrichment) (E-score (-0.5 to 0.5)); higher = stronger / more preferred TF binding). Details: protein concentration: 200 nM; construct: GST-full length.
T1 sequence: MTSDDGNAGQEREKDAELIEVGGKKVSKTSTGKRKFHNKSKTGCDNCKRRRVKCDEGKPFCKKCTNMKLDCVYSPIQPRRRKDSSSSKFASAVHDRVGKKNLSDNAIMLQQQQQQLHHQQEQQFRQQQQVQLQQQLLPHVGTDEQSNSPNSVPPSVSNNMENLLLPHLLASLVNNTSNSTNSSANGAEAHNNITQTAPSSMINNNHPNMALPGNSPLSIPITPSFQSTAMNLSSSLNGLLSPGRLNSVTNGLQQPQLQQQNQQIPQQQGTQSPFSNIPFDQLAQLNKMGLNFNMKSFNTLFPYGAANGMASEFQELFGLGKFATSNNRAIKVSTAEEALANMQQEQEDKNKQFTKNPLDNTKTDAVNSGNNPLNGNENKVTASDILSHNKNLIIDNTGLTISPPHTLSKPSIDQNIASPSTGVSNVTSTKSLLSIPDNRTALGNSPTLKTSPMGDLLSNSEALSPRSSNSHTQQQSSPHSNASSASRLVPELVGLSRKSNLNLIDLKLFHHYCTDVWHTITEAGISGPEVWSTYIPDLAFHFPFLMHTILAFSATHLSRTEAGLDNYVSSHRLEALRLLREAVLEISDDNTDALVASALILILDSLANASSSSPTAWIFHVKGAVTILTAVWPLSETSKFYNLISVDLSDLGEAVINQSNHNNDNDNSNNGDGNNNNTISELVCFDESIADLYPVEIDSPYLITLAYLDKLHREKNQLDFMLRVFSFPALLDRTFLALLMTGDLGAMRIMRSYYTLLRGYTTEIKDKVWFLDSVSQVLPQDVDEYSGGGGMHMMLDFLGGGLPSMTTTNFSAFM
Description: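 Universal 'all 10-mer' protein binding microarrays (Agilent AMADID 015681) probed with GST-tagged S. cerevisiae TFs (full-length or DBD) made by in vitro transcription/translation (PURExpress), about 100-200 nM. Bound TF was detected with fluorescent anti-GST. Each ungapped 8-mer (which stands for itself and its reverse complement) is scored by the PBM enrichment score (E-score), a modified Wilcoxon-Mann-Whitney statistic from -0.5 to +0.5, computed with the Universal PBM Analysis Suite. Scale: above 0.35 generally sequence-specific binding.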

Sequence	PBM E-score
GTTTCGGA	0.215
GCGCTTAA	0.0179
CAATGGGC	-0.209
ATCGTAAC	0.368
AACGAGCG	0.459
GCTCGTCA	0.0115
ATGCTGAG	-0.31
GTTTCGAA	-0.00209
CACGTAAC	-0.149
ACGAGGTC	0.389
AGTACCAC	0.0416
AGACGAGA	0.166
AATCGTAC	0.458
TAGGGAGA	-0.252
GAACTTGC	-0.0845
ATTCCCAG	-0.0258
CCCGTACG	0.402
AACGACCG	0.407
ATGAGCGG	-0.0285
TCGAACGA	0.373
GATCGTCC	-0.0538
CTCCCTCA	-0.162

Sequence	PBM E-score
CGGCACTA	-0.0606
CGGTAAAA	0.228
GATACGCA	0.231
ACGGCCCG	0.208
ATACGTAA	0.278
CGCTACAA	0.0321
ATACGTAC	0.342
AAGCTCAG	-0.321
AGGAGCTG	-0.288
GGCGTAGA	0.0225
ACGAACGT	0.307
CGGTACGA	0.492
GACGACTA	-0.121
CCGGACCA	0.0404
CCCGGGAA	-0.0348
TCTACGAA	0.312
AAACGAAA	0.449
TAATCGTA	0.418
AGATCGAA	-0.0769
TTACGGAA	0.266
ACACGGTC	-0.0081
AGGAGCCT	-0.308

Sequence	PBM E-score
GACTGAAC	0.0447
ATTCATAC	0.161
ACCCGTAA	0.179
CTACGGAC	-0.07
CCCCCTGC	-0.162
CACGAACG	0.312
GACGAAGC	0.0937
GTGTATAA	-0.026
GCTGTCTA	-0.0813
ACTGGATG	-0.18
ACGCTGCA	-0.0508
CAATCGTG	-0.215
ACGAGCTG	0.411
CAAGCGGG	-0.0323
CCAACGAA	0.0596
GACAGAGA	0.0187
AAACGGTT	0.262
TCTGCTAA	-0.086
GCGTACCA	0.273
ATCGTATG	0.438
CGAGCAAC	0.168
GTTAGGGA	0.0493

Sequence	PBM E-score
ACCGACGT	0.329
GATCAGGA	-0.069
CGAACGCG	0.198
CGCGGAGC	0.116
AGCGAGCT	0.309
ATACGATG	0.472
CCTAGCCC	-0.222
ACGAGAAC	0.4
GTCGGTTA	0.369
TAATACTA	0.114
ACTCGGAT	0.318
ATATACGG	0.441
AAGTATCA	-0.115
TTACGCAA	0.115
AGTTAAGC	0.0271
CCGAGCGA	0.237
AAAGGGTC	-0.109
AGGGCTAC	-0.117
GCCGTAAA	0.366
TAAGTGCA	0.0499
ATCTGCGG	-0.00985
